# Reference: paper PMC8384837, “Expanding the binding specificity for RNA recognition by a PUF domain”
# Numbering of substitutions follows the chain as printed.
# Columns and labels:
# Test in all cases: yeast three-hybrid, YBZ-1, SC-Leu-His + 0.5 mM 3-AT, 4 days
# Settings in all cases: tags: N-Gal4 AD-HA kept; label: inside an RPR1-promoter hybrid RNA with tandem MS2 sites; ssRNA
# PUM1 PUF domain R6-HFW = molecular target: T1, PUM1 PUF domain R6-HFW (Homo sapiens, UniProt Q14671 828-1176, N1043H;Y1044F;Q1047W)
# T1 sequence: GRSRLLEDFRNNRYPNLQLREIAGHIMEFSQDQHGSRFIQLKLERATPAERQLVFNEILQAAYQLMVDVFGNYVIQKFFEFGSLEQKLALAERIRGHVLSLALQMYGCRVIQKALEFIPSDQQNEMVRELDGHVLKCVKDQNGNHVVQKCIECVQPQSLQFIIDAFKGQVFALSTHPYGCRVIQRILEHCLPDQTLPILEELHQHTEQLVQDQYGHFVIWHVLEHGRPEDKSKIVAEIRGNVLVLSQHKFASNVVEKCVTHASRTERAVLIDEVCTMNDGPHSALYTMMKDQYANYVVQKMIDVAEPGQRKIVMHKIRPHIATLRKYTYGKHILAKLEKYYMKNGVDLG
# Method in brief: (§1)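 The interaction score is the log change in variant frequency from input to selection. Scores were computed in log2 with a pseudocount of 1 for absent variants, using Illumina sequencing of PCR-amplified repeat regions. The input came from four days on SC-Leu and the selection from four days on SC-Leu-His + 0.5 mM 3-AT. The cells were strain YBZ-1 (LexA–MS2 coat fusion, HIS3 reporter) co-expressing Pumilio-1 PUF domain libraries and matching RNA elements from a centromeric plasmid.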
# PUM1 PUF domain R8-LRR = PUM1 PUF domain R8-LRR (Homo sapiens, UniProt Q14671 828-1176, N1122L;Y1123R;Q1126R)
# Method in brief: as §1
# PUM1 PUF domain R6-RHG = molecular target: T2, PUM1 PUF domain R6-RHG (Homo sapiens, UniProt Q14671 828-1176, N1043R;Y1044H;Q1047G)
# T2 sequence: T1 sequence with H216R, F217H, W220G
# Method in brief: as §1
# PUM1 PUF domain R6-VYM = molecular target: T3, PUM1 PUF domain R6-VYM (Homo sapiens, UniProt Q14671 828-1176, N1043V;Q1047M)
# T3 sequence: T1 sequence with H216V, F217Y, W220M
# Method in brief: as §1
# PUM1 PUF domain R3-DFE = PUM1 PUF domain R3-DFE (Homo sapiens, UniProt Q14671 828-1176, C935D;R936F;Q939E)
# Method in brief: as §1
# PUM1 PUF domain R1-RTE = PUM1 PUF domain R1-RTE (Homo sapiens, UniProt Q14671 828-1176, S863R;R864T;Q867E)
# Method in brief: as §1
# PUM1 PUF domain R1-KAS = PUM1 PUF domain R1-KAS (Homo sapiens, UniProt Q14671 828-1176, S863K;R864A;Q867S)
# Method in brief: as §1
# PUM1 PUF domain R1-RVQ = PUM1 PUF domain R1-RVQ (Homo sapiens, UniProt Q14671 828-1176, S863R;R864V)
# Method in brief: as §1
# PUM1 PUF domain R8-RPR = PUM1 PUF domain R8-RPR (Homo sapiens, UniProt Q14671 828-1176, N1122R;Y1123P;Q1126R)
# Method in brief: as §1
# PUM1 PUF domain R8-GYK = PUM1 PUF domain R8-GYK (Homo sapiens, UniProt Q14671 828-1176, N1122G;Q1126K)
# Method in brief: as §1
# PUM1 PUF domain R8-PYH = PUM1 PUF domain R8-PYH (Homo sapiens, UniProt Q14671 828-1176, N1122P;Q1126H)
# Method in brief: as §1
# PUM1 PUF domain R4-VWK = PUM1 PUF domain R4-VWK (Homo sapiens, UniProt Q14671 828-1176, N971V;H972W;Q975K)
# Method in brief: as §1
# PUM1 PUF domain R4-VHH = PUM1 PUF domain R4-VHH (Homo sapiens, UniProt Q14671 828-1176, N971V;Q975H)
# Method in brief: as §1
# PUM1 PUF domain R4-EHR = PUM1 PUF domain R4-EHR (Homo sapiens, UniProt Q14671 828-1176, N971E;Q975R)
# Method in brief: as §1
# PUM1 PUF domain R6-SWH = molecular target: T4, PUM1 PUF domain R6-SWH (Homo sapiens, UniProt Q14671 828-1176, N1043S;Y1044W;Q1047H)
# T4 sequence: T1 sequence with H216S, F217W, W220H
# Method in brief: as §1
# PUM1 PUF domain R5-WWA = PUM1 PUF domain R5-WWA (Homo sapiens, UniProt Q14671 828-1176, C1007W;R1008W;Q1011A)
# Method in brief: as §1
# PUM1 PUF domain R5-SQS = PUM1 PUF domain R5-SQS (Homo sapiens, UniProt Q14671 828-1176, C1007S;R1008Q;Q1011S)
# Method in brief: as §1
# PUM1 PUF domain R2-LWM = PUM1 PUF domain R2-LWM (Homo sapiens, UniProt Q14671 828-1176, N899L;Y900W;Q903M)
# Method in brief: as §1
# PUM1 PUF domain R5-RSR = PUM1 PUF domain R5-RSR (Homo sapiens, UniProt Q14671 828-1176, C1007R;R1008S;Q1011R)
# Method in brief: as §1
# PUM1 PUF domain R7-RFP = PUM1 PUF domain R7-RFP (Homo sapiens, UniProt Q14671 828-1176, S1079R;N1080F;E1083P)
# Method in brief: as §1
sequence,measurement,setting,value
GGCUAGAACUAGUGGAUCCCCCGGCGCCCGGCGGCUCGAGCCCGGGUAAGUGUAAAUAGUCUGCAUGCCGCCGGGCGCCAUGCCUGCAGGUCGACUCUAGAAAACAUG,binding signal,PUM1 PUF domain R6-HFW,3.2 log2 enrichment (interaction score)
same,binding signal,PUM1 PUF domain R8-LRR,2.35 log2 enrichment (interaction score)
same,binding signal,PUM1 PUF domain R6-RHG,2.33 log2 enrichment (interaction score)
same,binding signal,PUM1 PUF domain R6-VYM,2.8 log2 enrichment (interaction score)
same,binding signal,PUM1 PUF domain R3-DFE,2.28 log2 enrichment (interaction score)
GGCUAGAACUAGUGGAUCCCCCGGCGCCCGGCGGCUCGAGCCCGGGUAAGUGUAAAUUGUCUGCAUGCCGCCGGGCGCCAUGCCUGCAGGUCGACUCUAGAAAACAUG,binding signal,PUM1 PUF domain R1-RTE,2.65 log2 enrichment (interaction score)
same,binding signal,PUM1 PUF domain R1-KAS,3.9 log2 enrichment (interaction score)
same,binding signal,PUM1 PUF domain R1-RVQ,4.43 log2 enrichment (interaction score)
GGCUAGAACUAGUGGAUCCCCCGGCGCCCGGCGGCUCGAGCCCGGGUAAGUGUAAAUGGUCUGCAUGCCGCCGGGCGCCAUGCCUGCAGGUCGACUCUAGAAAACAUG,binding signal,PUM1 PUF domain R1-RTE,0.93 log2 enrichment (interaction score)
GGCUAGAACUAGUGGAUCCCCCGGCGCCCGGCGGCUCGAGCCCGGGUAAGCGUAAAUAGUCUGCAUGCCGCCGGGCGCCAUGCCUGCAGGUCGACUCUAGAAAACAUG,binding signal,PUM1 PUF domain R8-LRR,3.25 log2 enrichment (interaction score)
same,binding signal,PUM1 PUF domain R8-RPR,2.38 log2 enrichment (interaction score)
same,binding signal,PUM1 PUF domain R8-GYK,4.76 log2 enrichment (interaction score)
same,binding signal,PUM1 PUF domain R8-PYH,3.67 log2 enrichment (interaction score)
GGCUAGAACUAGUGGAUCCCCCGGCGCCCGGCGGCUCGAGCCCGGGUAAGUGUACAUAGUCUGCAUGCCGCCGGGCGCCAUGCCUGCAGGUCGACUCUAGAAAACAUG,binding signal,PUM1 PUF domain R4-VWK,5.63 log2 enrichment (interaction score)
same,binding signal,PUM1 PUF domain R4-VHH,5.04 log2 enrichment (interaction score)
same,binding signal,PUM1 PUF domain R4-EHR,3 log2 enrichment (interaction score)
GGCUAGAACUAGUGGAUCCCCCGGCGCCCGGCGGCUCGAGCCCGGGUAAGUGAAAAUAGUCUGCAUGCCGCCGGGCGCCAUGCCUGCAGGUCGACUCUAGAAAACAUG,binding signal,PUM1 PUF domain R6-SWH,2.64 log2 enrichment (interaction score)
same,binding signal,PUM1 PUF domain R6-VYM,6.6 log2 enrichment (interaction score)
GGCUAGAACUAGUGGAUCCCCCGGCGCCCGGCGGCUCGAGCCCGGGUAAGUGUGAAUAGUCUGCAUGCCGCCGGGCGCCAUGCCUGCAGGUCGACUCUAGAAAACAUG,binding signal,PUM1 PUF domain R5-WWA,2.58 log2 enrichment (interaction score)
same,binding signal,PUM1 PUF domain R5-SQS,3.19 log2 enrichment (interaction score)
GGCUAGAACUAGUGGAUCCCCCGGCGCCCGGCGGCUCGAGCCCGGGUAAGUGUAAAAAGUCUGCAUGCCGCCGGGCGCCAUGCCUGCAGGUCGACUCUAGAAAACAUG,binding signal,PUM1 PUF domain R2-LWM,7 log2 enrichment (interaction score)
GGCUAGAACUAGUGGAUCCCCCGGCGCCCGGCGGCUCGAGCCCGGGUAAGUGUCAAUAGUCUGCAUGCCGCCGGGCGCCAUGCCUGCAGGUCGACUCUAGAAAACAUG,binding signal,PUM1 PUF domain R5-RSR,4.48 log2 enrichment (interaction score)
GGCUAGAACUAGUGGAUCCCCCGGCGCCCGGCGGCUCGAGCCCGGGUAAGUGUUAAUAGUCUGCAUGCCGCCGGGCGCCAUGCCUGCAGGUCGACUCUAGAAAACAUG,binding signal,PUM1 PUF domain R5-RSR,3.79 log2 enrichment (interaction score)
GGCUAGAACUAGUGGAUCCCCCGGCGCCCGGCGGCUCGAGCCCGGGUAAGUCUAAAUAGUCUGCAUGCCGCCGGGCGCCAUGCCUGCAGGUCGACUCUAGAAAACAUG,binding signal,PUM1 PUF domain R7-RFP,5.14 log2 enrichment (interaction score)
GGCUAGAACUAGUGGAUCCCCCGGCGCCCGGCGGCUCGAGCCCGGGUAAGUGUAUAUAGUCUGCAUGCCGCCGGGCGCCAUGCCUGCAGGUCGACUCUAGAAAACAUG,binding signal,PUM1 PUF domain R4-EHR,3.83 log2 enrichment (interaction score)
GGCUAGAACUAGUGGAUCCCCCGGCGCCCGGCGGCUCGAGCCCGGGUAAGUGUAAAUCGUCUGCAUGCCGCCGGGCGCCAUGCCUGCAGGUCGACUCUAGAAAACAUG,binding signal,PUM1 PUF domain R1-RVQ,4.56 log2 enrichment (interaction score)
